CYP2C9 inhib – blockers of cytochrome P450 2C9 activity – biochemical, luminescence, ADME assay, primary screen; actives 20% (n = 96,000); P11712; AID 777, 2007; CYP2C9 Supersomes, luciferin-H conversion; inhibition, % at 5 µM;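 active = blocking of liver enzyme CYP2C9 beyond about 50% at 5 µM, limit read from the data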
Target sequence (P11712 whole entry, looked up): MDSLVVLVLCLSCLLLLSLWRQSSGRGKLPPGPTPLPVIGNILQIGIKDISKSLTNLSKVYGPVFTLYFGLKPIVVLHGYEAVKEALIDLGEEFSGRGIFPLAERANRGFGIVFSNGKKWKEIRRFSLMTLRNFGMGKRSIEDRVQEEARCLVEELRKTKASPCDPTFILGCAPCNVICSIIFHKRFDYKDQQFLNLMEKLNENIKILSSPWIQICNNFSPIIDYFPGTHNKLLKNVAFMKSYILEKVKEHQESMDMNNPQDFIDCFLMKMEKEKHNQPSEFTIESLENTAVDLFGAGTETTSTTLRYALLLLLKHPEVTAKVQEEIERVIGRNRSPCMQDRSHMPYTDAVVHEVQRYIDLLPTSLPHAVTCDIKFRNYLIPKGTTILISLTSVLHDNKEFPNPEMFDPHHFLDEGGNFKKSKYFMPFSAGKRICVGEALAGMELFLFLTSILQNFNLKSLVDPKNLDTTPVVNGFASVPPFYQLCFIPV
Cav3 T inh – Cav3.2 calcium influx blockers – cell-based, Fluo-4 calcium fluorescence, FDSS, MLSMR library, primary screen. Cav3.2-expressing cells; hits give low values. AID 449739, 2010. actives 4% (n = 100,000). B-score at 10 µM. Voltage-dependent T-type calcium channel subunit alpha-1H (Homo sapiens), O95180;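 active = single-dose well whose peak fluorescence ratio is a statistical outlier from its plate by either plate-standardised score or position-corrected B-score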
CYP2C19 act – human CYP2C19 activators, primary screen, biochemical, luminescence | Cytochrome P450 2C19 (Homo sapiens), P33261 | recombinant CYP2C19, luciferin-H EGE luminescence; hits give high values; 0 = fully inhibited enzyme, 1 = untreated enzyme | activation factor at 5 µM | 96,000 tested, under 10 active | AID 1025, 2008;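 active = activation factor of at least 2 at 5 µM in the primary screen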;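 note: 0 = wells with 2.5 mM tranylcypromine and 1 = vehicle-only wells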
CYP2C9 act – human CYP2C9 activators, primary screen, biochemical, luminescence; AID 1024, 2008; Cytochrome P450 2C9 (Homo sapiens), P11712; actives 1.4% (n = 96,000); recombinant CYP2C9, luciferin-H conversion; hits give high values; factor 1 = untreated enzyme, 0 = blocked; activation factor at 5 µM;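 active = activation factor of 2 or more for CYP2C9 at a 5 µM dose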;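 note: 0 = sulfaphenazole-blocked wells and 1 = vehicle-only wells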
CYP2C19 inhib – blockers of cytochrome P450 2C19 activity – biochemical, luminescence, ADME assay, primary screen; P33261; CYP2C19 Supersomes, luciferin-H EGE luminescence, 30 min; inhibition, % at 5 µM; actives 21% (n = 96,000); AID 778, 2007;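 active = CYP2C19 inhibition above a set limit at 5 µM in the primary screen, cut at about 50% in these data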;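 note: plate controls were negative control wells for no effect and 2.5 mM tranylcypromine positive control for full effect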
Starred values were filed as active, the others as inactive; nt = not tested or not shown. A selection: hits, their analogues and other compounds. The true share with any hit is near 27%.

SMILES	CYP2C9 inhib	Cav3 T inh	CYP2C19 act	CYP2C9 act	CYP2C19 inhib
CCC(C)(C)n1nnnc1C(c1ccc(Cl)cc1)N1CCN(C)CC1 (centres undefined)	1	0.97	0.9	1	6
CCOC(=O)c1cc(-c2ccc(/C=C3/C(=O)NC(=O)C(C#N)=C3C)o2)ccc1Cl	71*	0.064	0.8	0.3	19
Cc1c(Cl)c([N+](=O)[O-])nn1CC(=O)N1CCc2ccccc2C1	26	0.55	0.7	0.7	27
Cc1cc(C)cc(-n2c(C)cc(C(=O)CSc3nnnn3C)c2C)c1	64*	-2.2	0.4	0.4	61*
CCOC(=O)C1=C(C)N=C2SCCC(=O)N2[C@@H]1/C=C/c1ccccc1	50	-4.8*	0.7	0.5	33
COc1ccc(N(CC(=O)N2CCc3ccccc3C2)S(=O)(=O)c2c(C)[nH]c(=O)[nH]c2=O)cc1	16	0.9	1.1	0.8	-11
CC1CC1C(=O)OCC(=O)NC(=O)NCc1ccco1 (centres undefined)	5	0.72	0.9	0.9	14
CCc1nc(SCc2cccnc2)c(C#N)cc1C	32	-0.6	0.4	0.7	57*
COc1ccc(N2CCN(C(=O)NC34CC5CC(CC(C5)C3)C4)CC2)cc1	59*	0.0098	0.4	0.4	63*
CC(c1cccnc1)N(CCN(C)C)C(=O)Nc1ccc(Cl)cc1 (centres undefined)	28	-0.74	0.5	0.7	49
CCOC(=O)c1sc(C(=O)OCC)c(OCCO)c1OCCO	16	0.059	1	0.8	-2
O=C(NCC1CCCO1)c1onc(CSc2cccc3ccccc23)c1C(=O)O (centres undefined)	82*	-0.85	0.5	0.2	46
CC1CCN(C(=O)c2cc(-c3ccccc3O)on2)CC1	-19	0.09	0.3	1.2	67*
C=CCn1c(-c2ccccc2)c[nH]c1=S	23	-0.12	0.3	0.8	70*
CCOC(=O)Cc1csc(NC(NC(=O)OCC)(C(=O)OCC)C(F)(F)F)n1 (centres undefined)	nt	0.018	nt	nt	nt
C/C=C1\COC(C(=O)NCc2ccncc2)(C(F)(F)F)C=C1C=C1CCCCC1 (centres undefined)	nt	-2.6	nt	nt	nt
CC(C)(C)NC(=O)CN(Cc1cccnc1)C(=O)c1csnn1	10	-0.22	0.7	0.9	28
CCn1c(CNC(=O)c2ccc3c(c2)OCO3)nnc1SCC(=O)Nc1cc(C)ccc1OC	14	nt	0.8	0.9	19
COc1ccc(CC2C(=O)OC(C)(C)OC2=O)cc1	10	0.21	1	0.9	1
Cc1cc(C(=O)NCC(=O)OC(C(=O)Nc2cc(C(F)(F)F)ccc2Cl)c2ccccc2)ccc1[N+](=O)[O-] (centres undefined)	49	-9*	0.6	0.5	45
CCN(CC)S(=O)(=O)c1ccc(NS(=O)(=O)c2ccc(C)c(C)c2)cc1	99*	-4.3*	0	0	98*
CCOC(=O)N1CCN(c2cc(C)c(C(C)=O)cc2F)CC1	9	0.25	0.7	0.9	29
Cc1nc(-c2cccc(S(=O)(=O)N3CCC(C)CC3)c2)cs1	41	-3.4	0.8	0.6	20
O=C(OC(C(=O)NC1CCCC1)c1ccccc1F)c1ccco1 (centres undefined)	69*	-0.79	0.5	0.3	48
CCN(CC)CC(O)Cn1c2ccccc2c2ccccc21 (centres undefined)	1	0.011	0.9	1	9
SMILES	CYP2C9 inhib	Cav3 T inh	CYP2C19 act	CYP2C9 act	CYP2C19 inhib
CCOc1ccc(NC(=O)N(C2CCCCC2)C(C)c2cccnc2)cc1 (centres undefined)	41	-0.76	0.6	0.6	41
CSc1ccccc1NC(=O)Nc1ccc(Cl)cc1	53*	-1.9	0.2	0.5	85*
O=C(CSc1nc2ccccc2n1-c1ccccc1)NCC1CCCO1 (centres undefined)	72*	0.31	0	0.3	96*
Cc1ccc(-n2c(C)cc(/C=N/NC(=O)CN(c3ccc(C)cc3C)S(C)(=O)=O)c2C)cc1	49	-8.4*	0.7	0.5	27
CCCOc1c(OC)cccc1C1CC(=O)Nc2cc3c(cc21)OCCO3 (centres undefined)	68*	nt	0.6	0.3	44
Cc1sc2ncnc(NCc3ccco3)c2c1C	61*	nt	0.2	0.4	78*
COc1ccccc1N1C(=O)c2ccccc2NC1c1ccncc1 (centres undefined)	56*	nt	0.6	0.4	39
CC(=O)N1CCC(N(CCCOC(C)C)C(=O)Nc2ccc(Cl)cc2)CC1	nt	-0.027	nt	nt	nt
O=C(COc1ccc(Br)cc1)c1ccc2c(c1)CCCC2	-62	-0.0033	0.5	1.6	52*
CSc1ccc(S(=O)(=O)NC2CCCCCC2)cc1	23	-1.3	0.1	0.8	95*
CCOc1ccc(NC(=O)C2=C(C)C(=O)OC23CCC(C)CC3)cc1 (centres undefined)	69*	-2.9	0.1	0.3	90*
Cc1cc(C(F)F)nn1CC(=O)NCc1ccccc1F	nt	0.42	nt	nt	nt
CC1=CC(C)(C)N(C(=O)c2ccc(F)cc2)c2cc3c(cc21)OCO3	97*	nt	0	0	95*
O=C(c1ccc(-c2nnc(Nc3ccccc3)c3ccccc23)cc1)N1C[C@H]2C[C@H](C1)c1cccc(=O)n1C2	34	0.44	0.9	0.7	9
CCCCNC(=S)NNC(=O)c1csc(C(C)C)c1	nt	-0.5	nt	nt	nt
CC(=O)C1=C(C)NC(SCC(=O)c2ccc(Cl)cc2)=C(C#N)C1CC(C)C (centres undefined)	95*	-3.4	0	0	99*
FC(F)(F)c1cccnc1N1CCN(c2ncnc3nc[nH]c23)CC1	38	nt	0.2	0.6	83*
CCC(=O)Nc1ccc(N2CCCCC2)c(C(=O)Nc2ccccc2C)c1	21	0.54	0.5	0.8	53*
c1cnn(-c2nc(N3CCOCC3)nc(N3CCOCC3)n2)c1	53*	0.82	1.1	0.5	-12
CCCCNC(=S)NC(=O)c1ccc(Cl)cc1Cl	15	-0.2	0.6	0.9	36
CCOC(=O)c1c(C)n(C)c2ccc(OC(C)C(=O)OC)cc12 (centres undefined)	64*	-0.86	0.5	0.4	51*
CCOc1ccc(CNC(=O)c2cc3oc4ccccc4c3n2C)cc1	52*	0.46	0.8	0.5	23
Cc1cccc(-c2cc(C(=O)Nc3ccc4c(c3)OCCO4)c3ccccc3n2)c1	60*	nt	0.8	0.4	23
CCOc1ccccc1CNC(=O)C1CCN(C(=O)c2sccc2-n2cccc2)CC1	-8	1.1	0.2	1.1	84*
CCCCC(c1nnnn1CCOC)N1CCN(c2cccc(OC)c2)CC1 (centres undefined)	54*	0.055	0.3	0.5	70*
SMILES	CYP2C9 inhib	Cav3 T inh	CYP2C19 act	CYP2C9 act	CYP2C19 inhib
CCC(C)C(=O)Nc1nc(C)c(-c2csc(Nc3ccccc3OC)n2)s1 (centres undefined)	63*	-0.74	0.7	0.4	27
O=C(NCCC1=CCCCC1)C1COc2ccccc2O1 (centres undefined)	58*	-2	0.1	0.4	87*
CCOc1cc(S(=O)(=O)N(CC)CC)ccc1Br	-28	-2.1	0.1	1.3	95*
O=C(OCc1c(Cl)nc2sccn12)c1cc2c(s1)CCCC2	-24	0.061	1.1	1.2	-11
CNC(=O)CN(c1ccc(OC)cc1)S(=O)(=O)c1ccc(F)cc1	nt	1.1	nt	nt	nt
O=C(NC1CCCCC1)C1CN(S(=O)(=O)c2ccccc2)CCN1S(=O)(=O)c1ccccc1 (centres undefined)	16	0.026	0.9	0.8	12

Bioassay records deposited in PubChem BioAssay by several laboratories.
